Compounds with a hit are over-represented: about 4.3% of the library has one in this group of screens.
FAS TE block = FAS thioesterase domain inhibitors, primary screen, biochemical, fluorescence intensity, uHTS | recombinant FAS-TE, OMFH fluorogenic substrate, fluorescence endpoint | inhibition, % at 15 µM | AID 602261, 2012 | 0.67% of 360,000 active | Fatty acid synthase (Homo sapiens), P49327;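 active = compounds whose normalised, plate-corrected inhibition of enzyme fluorescence in the single-dose primary screen is 50% or more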
NR3A LBD binder = binders of NR3A ligand-binding domain, primary screen, biophysical, differential scanning fluorimetry, uHTS | Glutamate receptor ionotropic, NMDA 3A (GRIN3A) ligand-binding domain | NR3A LBD differential scanning fluorimetry, Tm shift; 0% = protein alone, 100% = glycine-bound protein | Tm shift relative to glycine control, % at 25 µM | 2.5% of 340,000 active | AID 1259313, 2017;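 active = melting temperature shift of at least 10% of the positive control shift, at one fixed dose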
rCAG binder = binders of r(CAG) RNA repeats, primary screen, biochemical, fluorescence; AID 651821, 2012; inhibition, % at 3 µM; 1.3% of 370,000 active; r(CAG) RNA repeat, TO-PRO-1 dye displacement fluorescence;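 active = inhibition above the plate cutoff, the mean of all test compounds on that plate plus 3 SD, cut at about 35% in these data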;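 also: higher means more dye released from RNA so lower well fluorescence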
NadD inh = inhibitors of S. aureus NadD, primary screen, biochemical, colorimetric, uHTS; Nicotinate-nucleotide adenylyltransferase NadD (Staphylococcus aureus N315); purified NadD enzyme, colorimetric absorbance read-out; inhibition, % at 20 µM; 0.78% of 360,000 active; AID 602399, 2012; in the data active = inhibition above about 26%
Hits are given with their value.

Screening COc1ccc(NC(=O)c2cc(=O)[nH]c3ccccc23)cc1 returned FAS TE block inactive, NR3A LBD binder inactive, rCAG binder inactive and NadD inh inactive.
Screening O=C(COc1ccc2ccccc2c1Br)NC(=S)Nc1cccc(CO)c1 returned FAS TE block inactive, NR3A LBD binder 34, rCAG binder inactive and NadD inh inactive.
O=S1(=O)c2cc(Cl)ccc2N2CCC[C@@H]2CN1Cc1ccc(Cl)c(Cl)c1 was read as rCAG binder inactive.
Screening Cc1ccc(CN2C(=O)N/C(=C\c3ccc(N4CCOCC4)cc3)C2=O)cc1 returned FAS TE block inactive, NR3A LBD binder 17, rCAG binder inactive and NadD inh inactive.
Screening COCCn1c(C)cc(C2=NNC(=NC3CC3)SC2)c1C returned FAS TE block inactive, NR3A LBD binder inactive, rCAG binder inactive and NadD inh inactive.
For COc1ccc(NC2=CC(=O)CC(C)(C)C2)cc1 the results were FAS TE block inactive, NR3A LBD binder 15, rCAG binder inactive and NadD inh inactive.
Screening Cc1ccc2cccc(Oc3ncnc4scc(-c5ccc(Cl)cc5)c34)c2n1 returned FAS TE block inactive, NR3A LBD binder 11.2, rCAG binder inactive and NadD inh inactive.
NC(=S)n1[nH]c(-c2ccc([N+](=O)[O-])cc2)c(N=Nc2ccc(O)cc2)c1=O was read as FAS TE block inactive, NR3A LBD binder 27.1, rCAG binder inactive and NadD inh 53.9.
Screening N#Cc1ccccc1/C=N/Nc1nc(-c2ccccc2)c2cc(Br)ccc2n1 returned FAS TE block inactive, NR3A LBD binder inactive, rCAG binder inactive and NadD inh inactive.
Screening O=C(NCc1ccccc1)[C@@H]1CCCN1C(=O)[C@H]1CCCN1C(=O)c1c(F)cccc1F returned rCAG binder inactive.
`COc1ccc(Nc2nc(=O)c3cc([N+](=O)[O-])ccc3s2)cc1` gave FAS TE block inactive, NR3A LBD binder 13.5, rCAG binder inactive and NadD inh inactive.
`c1ccc(N2CCN(c3ccccc3)C2c2cccnc2)cc1` gave FAS TE block inactive, NR3A LBD binder 10, rCAG binder inactive and NadD inh inactive.
For O=C(CN1C(=O)S/C(=C\c2ccc(-c3cc(C(=O)O)ccc3Cl)o2)C1=O)Nc1ccc2c(c1)OCO2 the results were FAS TE block inactive, rCAG binder 48.9 and NadD inh 53.4.
Screening C[C@H](CO)N1C[C@H](C)[C@H](CN(C)C(=O)C2CCCCC2)OCc2cnnn2CCCC1=O returned rCAG binder inactive.
`C[C@@H]1CN([C@H](C)CO)C(=O)CCCn2nncc2CO[C@H]1CN(C)C(=O)Nc1ccc2c(c1)OCCO2` gave rCAG binder inactive.
`COc1ccc(Nc2nc(C)c(-c3ccccc3)s2)cc1` gave FAS TE block inactive, NR3A LBD binder inactive, rCAG binder inactive and NadD inh inactive.
Screening Cc1ccc(S(=O)(=O)N2C[C@H]3[C@H]4C(=O)N(c5ccccc5)C(=O)[C@H]4CC(=O)[C@H]3[C@@H]2c2ccccc2F)cc1 returned FAS TE block inactive, rCAG binder inactive and NadD inh inactive.
Cc1ccccc1CN(C)CC(=O)Nc1ccccc1Oc1ccccc1 was read as FAS TE block inactive, NR3A LBD binder 14.0, rCAG binder inactive and NadD inh inactive.
`CCOC(=O)C(Oc1ccc2c(-c3ccccc3)cc(=O)oc2c1)c1ccccc1` (centres undefined) gave FAS TE block inactive, NR3A LBD binder 11, rCAG binder inactive and NadD inh inactive.
For COc1ccccc1CN(C)CC(=O)Nc1ccccc1-c1ccccc1 the results were FAS TE block inactive, NR3A LBD binder inactive, rCAG binder inactive and NadD inh inactive.
For COc1ccc(C(=O)Nc2ccc(C(=O)NCCc3ccccc3)cc2)cc1 the results were FAS TE block inactive, NR3A LBD binder 22, rCAG binder inactive and NadD inh inactive.
COC(=O)[C@]12C[C@H](CC(=O)N3CCC(c4ccccc4)CC3)C(=O)N(Cc3ccc(Cl)cc3Cl)C1=C[C@H](C1CCCC1)O[C@@H]2C was read as rCAG binder inactive.
CCOc1ccccc1C(=O)Nc1ccc2nc(C)[nH]c(=O)c2c1 was read as rCAG binder inactive.
`O=C(N/N=C/c1ccc([N+](=O)[O-])o1)c1cc2ccccc2o1` gave FAS TE block inactive, NR3A LBD binder 10, rCAG binder inactive and NadD inh inactive.
`Cc1ccc(C(=O)Nc2ccccc2Sc2ccccc2)cc1` gave FAS TE block inactive, NR3A LBD binder inactive, rCAG binder inactive and NadD inh inactive.

High-throughput results deposited in PubChem by several laboratories.
